Bioassay records (PubChem BioAssay)
This is a sample that favours compounds with a hit; in the whole collection about 19% have one here.
TDP1 cell noCPT: qHTS for Inhibitors of human tyrosyl-DNA phosphodiesterase 1 (TDP1): qHTS in cells in absence of CPT. Potency, µM (series often up to 46.2 µM), without a hit: at the top dose activity change, negative = growth inhibition, usual class: inhibitors. AID 686978, 2013. actives 15% (n = 420,000). DT40 Tdp1-/- hTDP1 cells, no CPT, ATP luminescence, 48 h; further: potency means the concentration at half of the fitted maximal effect; nearly all actives have a fitted effect of over 55% in size
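Chicken DT40 Tdp1-/- cells complemented with human TDP1, screened without camptothecin (DMSO vehicle only), 400 cells/well. Compounds pin-transferred, cells incubated at 37 °C for at least 48 hr. Growth read as ATP-dependent luminescence (CellTiter-Glo, 30 min at RT).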
HT1080 IDH1KD tx: kills HT-1080 cells with IDH1 knockdown; HT-1080 IDH1 knockdown viability, ATP luminescence, 48 h; Potency, µM (highest dose often 46.1 µM), for inactives: at the top dose activity, negative = toxicity, usual class: cytotoxic; actives 2% (n = 360,000);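 further: potency means the concentration at half of the fitted maximal effect; 0% = DMSO wells and -100% = cell-free medium wells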
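After a 2 h attachment period, IDH1KD HT-1080 cells took pin-transferred compound for 48 h at 37 °C; ATP-based luminescence after 10 min room-temperature reagent incubation reported viability.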
IL-1B inflam inh: inflammasome signaling inhibition, IL-1 beta readout | THP-1 LPS/ATP IL-1B secretion, AlphaLISA, 16 h; hits give low values | activity change, % at 57.5 µM | actives 4.7% (n = 360,000) | AID 743279; in the data active means activity change below about -50%; inconclusive means mostly about -30% to -49%
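Secreted IL-1B measured by AlphaLISA bead assay after 16 h compound exposure of THP-1 cells; compounds (final up to 57.5 uM) added 1 h before LPS (250 ng/mL) and ATP (1.25 mM) stimulation; lower signal means less secretion.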
HT1080-NT tox: kills 2HG-producing HT-1080-NT fibrosarcoma cells; Potency, µM (top dose mostly 46.1 µM), inactives show at the highest dose activity, negative = less viability, actives largely listed as cytotoxic; HT-1080-NT fibrosarcoma viability, CellTiter-Glo ATP luminescence, 48 h; actives 1.6% (n = 360,000);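 further: NT is the 2HG producing partner of a matched IDH1 knockdown line; potency means the concentration at half of the fitted maximal effect; 0% = DMSO-treated cells and -100% = media-only wells without cells; nearly all actives have a fitted effect of over 55% in size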
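Viability by CellTiter-Glo luminescence after 48 h compound exposure at 37C of HT-1080-NT cells (750/well, RPMI, 5% FBS). % activity scaled between DMSO wells and medium-only wells, then curve-fitted and categorized by curve class.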
uPA surface inh: cell surface uPA generation inhibition | AID 540303 | cell surface uPA generation assay, qHTS | Potency, µM (series often up to 38.3 µM), without a hit: at the top dose activity change, negative = inhibition, actives largely listed as inhibitors | actives 0.31% (n = 330,000); active means well fitted inhibition curve with a large enough effect; inconclusive means small, poorly fitted or top-dose-only effect; inactive means no such curve, though single readings can be large or run the other way; tested in mouse RAW 264.7 cells; further: potency means the concentration at half of the fitted maximal effect; nearly all actives have a fitted effect of over 55% in size
DT40 TDP1 CPT: growth inhibition of DT40 Tdp1-/-;hTDP1 cells with camptothecin (screen for TDP1 inhibitors) | actives 12% (n = 420,000) | Potency, µM (doses to about 46.2 µM), without a hit: top-dose activity change, negative = growth inhibition, most hits filed as inhibitors | AID 686979 | chicken DT40 Tdp1-/-;hTDP1 cells + 20 nM CPT, ATP luminescence, 48 h; further: potency means the concentration at half of the fitted maximal effect; nearly all actives have a fitted effect of over 55% in size
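Chicken DT40 Tdp1-/- cells stably complemented with human TDP1 were seeded at 400 cells/well in medium containing 20 nM camptothecin, exposed to pin-transferred compounds, and grown at 37 °C for at least 48 hr. Viability was read as ATP luminescence.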
Numbers without * were called inactive; u = inconclusive; x = not tested or not shown; ! = a repeat was not active; [ ] = remark or other dose. Unless noted, the call rests on the fitted dose curve; in most records, active means well fitted curve in the direction sought with a large enough effect; inconclusive means small, poorly fitted or top-dose-only effect, or another doubt; inactive means no such curve, though single readings can be large; an effect the other way counts as inactive or inconclusive. Unless noted, on the % scale 0 is the no-effect control and ±100 the full control effect.

SMILES	TDP1 cell noCPT	HT1080 IDH1KD tx	IL-1B inflam inh	HT1080-NT tox	uPA surface inh	DT40 TDP1 CPT
Cc1cc2nc(-c3ccccc3)c(Cc3cccc(F)c3)n2c(C)c1Br	16µM*	-25%	0	-20%	x	u
Cc1cccc(NC(=O)C2CCC(CNS(=O)(=O)c3csc(C(N)=O)c3)CC2)c1C (stereo not given)	17%	x	x	x	x	-15%
C=C(C)Cn1c(SCC)nc2ccccc2c1=O	10µM*!	11%	4	5%	1%	u
N#C/C(=C/c1ccc(F)cc1)c1nnc(NC(=O)c2ccccc2)s1	-29%	8%	-7	7%	2%	u
O=C(Nc1ccc(F)cc1)C1CCN(S(=O)(=O)c2ccc3c(c2)CCCN3C(=O)C2CCC2)CC1	8.2µM*	x	x	x	x	18µM*
CCn1cc(C(=O)Nc2ccc(C(C)C)cc2)c2cc(OC)c(OC)cc2c1=O	16µM*	x	x	x	x	u
COCCNc1nc2cc(-c3ccsc3)sc2c(=O)n1C	-40%	-1%	6	-12%	x	u
Cc1ccc(NC(=O)NCc2ccncc2)cc1Cl	-19%	-3%	-19	24%	2%	3%
Cc1ccc(C2CC(c3ccccc3)=NN2C(=S)Nc2ccccc2)o1 (stereo not given)	5.8µM*	u	-9	u	-9%	3.3µM*
CCCCCCCC[n+]1c(C)n(-c2ccccc2)c2ccc(NC(C)=O)cc21	0.82µM*	-30%	-103*	-17%	-7%	0.41µM*
CC(=O)c1cccc(OCC(=O)Nc2cccc(C(=O)Nc3c(C)n(C)n(-c4ccccc4)c3=O)c2)c1	u	11%	-8	-1%	2%	13µM*
COc1cc(/C=C/C(=O)NC(=O)c2ccccc2O)ccc1OC(C)=O	u	10%	-15	4%	-28%	u
CN1CCN(c2ccc(CNS(=O)(=O)c3ccc(F)cc3Cl)cc2)CC1	u	-3%	-2	1%	-3%	18µM*
COC(=O)c1ccc(CSc2nc3ccc(C)cc3[nH]2)o1	u	5%	17	0%	7%	-24%
Cc1ccccc1CNC(=O)C(=O)NCC(c1cccs1)S(=O)(=O)c1ccc(Cl)cc1 (stereo not given)	23µM*	x	x	x	x	u
N#CC[C@H](Cc1ccccc1)N1CC[C@@H](NC(=O)OCc2ccccc2)CCC1=O	u	0%	15	-2%	5%	u
COc1ccc(/C=N/Nc2nccnc2Cl)c(OC)c1	-14%	-10%	-14	-14%	-4%	5%
O=C(Cn1c(-c2cccs2)cc2ccccc21)NCCCN1CCN(c2ccc(F)cc2)CC1	23µM*	x	x	x	x	23µM*
NC(N)=NN=C1c2ccccc2-c2ccccc21	u	-14%	-64*	-18%	4%	27%
O=c1nc(N2CCCCC2)nc(Nc2ccccc2)[nH]1	-11%	9%	u	-3%	3%	u
Cc1c(NC(=O)c2cc(-c3ccc(F)cc3)nc3ccccc23)c(=O)n(-c2ccccc2)n1C	12µM*	-14%	-23	-11%	1%	u
CCc1nc2ccccc2c(=O)n1/N=C/c1ccc(Cl)cc1	16µM*	-2%	7	-11%	-2%	-30%
C=C(C)CSc1nnc(CCCCCNC(=O)OC(C)(C)C)o1	u	-14%	17	u	15%	-29%
COc1ccc(NC(=O)c2cc(-c3ccc(F)cc3OC)n[nH]2)cc1OC	u	u	-26	-24%	x	u
COc1ccc(-n2cc(C(=O)Nc3ccccc3C#N)c3ccccc3c2=O)cc1	u	x	x	x	x	-18%
CC(Oc1cccc(Cl)c1)C(=O)Nc1cc(=O)n(C)c(=O)n1C (stereo not given)	13µM*	-28%	-2	9%	x	u
COc1cccc(N2CCN(C(=O)c3cccc(-n4c(C)nc5cccnc54)c3)CC2)c1	16µM*	x	x	x	x	12µM*
